In experiment [1] the target is T1, Serine/threonine-protein kinase D2 (Homo sapiens) (UniProt Q9BZL6).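 Note: mean value of PRKD2 inhibition, from the GSK PKIS screening panel.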
T1 sequence (whole entry): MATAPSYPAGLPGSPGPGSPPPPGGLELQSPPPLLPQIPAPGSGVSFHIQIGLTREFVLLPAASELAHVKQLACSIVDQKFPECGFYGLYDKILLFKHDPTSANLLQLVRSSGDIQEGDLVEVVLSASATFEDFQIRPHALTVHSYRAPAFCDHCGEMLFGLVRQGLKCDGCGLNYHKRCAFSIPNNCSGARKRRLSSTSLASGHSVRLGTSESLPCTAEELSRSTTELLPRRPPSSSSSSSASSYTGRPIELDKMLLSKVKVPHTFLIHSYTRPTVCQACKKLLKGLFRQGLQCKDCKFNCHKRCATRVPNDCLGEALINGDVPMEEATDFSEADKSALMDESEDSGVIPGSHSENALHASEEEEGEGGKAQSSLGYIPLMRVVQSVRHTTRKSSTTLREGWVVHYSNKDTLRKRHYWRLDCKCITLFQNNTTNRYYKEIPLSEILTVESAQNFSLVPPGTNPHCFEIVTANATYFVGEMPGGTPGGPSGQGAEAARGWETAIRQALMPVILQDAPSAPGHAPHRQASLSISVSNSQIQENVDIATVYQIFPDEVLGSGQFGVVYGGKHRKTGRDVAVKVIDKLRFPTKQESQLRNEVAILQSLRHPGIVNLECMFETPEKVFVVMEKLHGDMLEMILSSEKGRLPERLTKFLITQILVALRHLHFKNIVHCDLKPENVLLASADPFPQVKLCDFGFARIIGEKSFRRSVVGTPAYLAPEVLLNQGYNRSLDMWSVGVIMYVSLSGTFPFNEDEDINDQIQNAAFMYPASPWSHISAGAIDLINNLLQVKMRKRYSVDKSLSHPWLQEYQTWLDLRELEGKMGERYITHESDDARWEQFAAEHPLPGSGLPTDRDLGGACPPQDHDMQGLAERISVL
Conditions: at 1 µM.

Experiment [2] deals with T2, Serine/threonine-protein kinase D3 (Homo sapiens) (UniProt O94806).
T2 sequence (whole entry): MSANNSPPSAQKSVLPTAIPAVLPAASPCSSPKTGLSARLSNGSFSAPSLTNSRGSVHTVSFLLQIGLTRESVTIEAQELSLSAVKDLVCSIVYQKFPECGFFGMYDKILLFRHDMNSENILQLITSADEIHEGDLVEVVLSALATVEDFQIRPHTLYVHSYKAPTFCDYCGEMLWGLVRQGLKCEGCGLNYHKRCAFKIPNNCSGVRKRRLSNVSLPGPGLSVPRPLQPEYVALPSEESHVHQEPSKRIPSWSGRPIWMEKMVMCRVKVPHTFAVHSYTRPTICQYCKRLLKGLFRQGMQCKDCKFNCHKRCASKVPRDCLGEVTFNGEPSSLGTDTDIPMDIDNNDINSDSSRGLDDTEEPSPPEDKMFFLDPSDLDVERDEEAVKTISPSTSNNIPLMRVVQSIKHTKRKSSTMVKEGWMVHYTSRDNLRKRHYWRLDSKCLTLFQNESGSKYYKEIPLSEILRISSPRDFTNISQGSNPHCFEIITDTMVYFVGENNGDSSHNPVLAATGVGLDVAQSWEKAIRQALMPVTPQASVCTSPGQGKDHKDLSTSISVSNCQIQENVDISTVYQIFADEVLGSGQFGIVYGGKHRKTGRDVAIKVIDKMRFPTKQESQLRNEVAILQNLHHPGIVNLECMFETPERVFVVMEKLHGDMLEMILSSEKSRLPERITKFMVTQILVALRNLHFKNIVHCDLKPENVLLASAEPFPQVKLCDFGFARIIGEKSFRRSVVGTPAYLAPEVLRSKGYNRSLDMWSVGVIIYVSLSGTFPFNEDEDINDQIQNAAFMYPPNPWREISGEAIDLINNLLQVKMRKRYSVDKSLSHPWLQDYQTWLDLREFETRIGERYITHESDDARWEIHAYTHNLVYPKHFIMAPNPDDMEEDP
Conditions: at 0.1 µM.

In experiment [3] the target is T2, Serine/threonine-protein kinase D3 (Homo sapiens). Conditions: at 1 µM.
Experiment [4] deals with T3, cGMP-dependent protein kinase 1 (Homo sapiens) (UniProt Q13976).
T3 sequence (whole entry): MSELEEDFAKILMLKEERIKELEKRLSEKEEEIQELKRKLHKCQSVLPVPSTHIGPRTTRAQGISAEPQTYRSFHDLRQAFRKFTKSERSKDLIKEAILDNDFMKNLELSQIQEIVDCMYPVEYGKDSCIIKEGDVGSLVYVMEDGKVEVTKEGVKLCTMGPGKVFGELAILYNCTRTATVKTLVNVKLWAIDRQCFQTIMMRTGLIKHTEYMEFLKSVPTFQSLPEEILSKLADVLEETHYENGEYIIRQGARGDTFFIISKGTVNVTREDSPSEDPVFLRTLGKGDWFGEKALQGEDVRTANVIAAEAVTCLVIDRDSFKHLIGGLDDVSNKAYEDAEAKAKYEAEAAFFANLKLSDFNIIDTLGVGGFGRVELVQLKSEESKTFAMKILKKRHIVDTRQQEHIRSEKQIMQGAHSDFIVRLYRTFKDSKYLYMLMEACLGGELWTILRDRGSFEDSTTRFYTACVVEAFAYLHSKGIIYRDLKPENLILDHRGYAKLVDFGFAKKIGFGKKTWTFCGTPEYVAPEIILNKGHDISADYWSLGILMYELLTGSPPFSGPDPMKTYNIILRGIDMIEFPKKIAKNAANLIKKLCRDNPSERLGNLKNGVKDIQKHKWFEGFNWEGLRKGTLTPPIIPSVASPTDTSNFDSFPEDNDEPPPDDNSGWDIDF
Conditions: at 0.1 µM.

Experiment [5] has as its target T3, cGMP-dependent protein kinase 1 (Homo sapiens). Conditions: at 1 µM.
Experiment [6] addresses T4, cGMP-dependent protein kinase 2 (Homo sapiens) (UniProt Q13237).
T4 sequence (whole entry): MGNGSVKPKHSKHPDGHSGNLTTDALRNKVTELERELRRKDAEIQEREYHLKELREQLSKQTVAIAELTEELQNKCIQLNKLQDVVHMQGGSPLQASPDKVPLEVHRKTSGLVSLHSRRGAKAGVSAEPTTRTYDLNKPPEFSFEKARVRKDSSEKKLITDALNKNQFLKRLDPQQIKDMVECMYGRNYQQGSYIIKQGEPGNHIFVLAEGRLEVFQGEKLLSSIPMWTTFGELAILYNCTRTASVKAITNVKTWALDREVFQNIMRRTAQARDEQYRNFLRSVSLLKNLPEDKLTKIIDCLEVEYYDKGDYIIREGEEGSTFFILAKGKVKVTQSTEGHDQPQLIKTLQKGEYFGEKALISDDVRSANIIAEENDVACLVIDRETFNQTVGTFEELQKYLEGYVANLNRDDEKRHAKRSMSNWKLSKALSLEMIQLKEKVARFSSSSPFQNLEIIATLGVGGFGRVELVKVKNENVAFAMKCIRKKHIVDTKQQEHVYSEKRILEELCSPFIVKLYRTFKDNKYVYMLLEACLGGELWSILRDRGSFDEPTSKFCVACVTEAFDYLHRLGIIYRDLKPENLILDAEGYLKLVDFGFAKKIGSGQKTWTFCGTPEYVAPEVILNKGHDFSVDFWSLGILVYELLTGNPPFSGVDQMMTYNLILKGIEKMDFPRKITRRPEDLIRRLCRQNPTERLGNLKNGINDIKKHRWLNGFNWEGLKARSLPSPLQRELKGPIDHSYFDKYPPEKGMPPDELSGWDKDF
The note with it: at 0.1 µM.

Experiment [7] addresses T4, cGMP-dependent protein kinase 2 (Homo sapiens). Conditions: at 1 µM.
Experiment [8] has as its target T5, cAMP-dependent protein kinase catalytic subunit PRKX (Homo sapiens) (UniProt P51817).
T5 sequence (whole entry): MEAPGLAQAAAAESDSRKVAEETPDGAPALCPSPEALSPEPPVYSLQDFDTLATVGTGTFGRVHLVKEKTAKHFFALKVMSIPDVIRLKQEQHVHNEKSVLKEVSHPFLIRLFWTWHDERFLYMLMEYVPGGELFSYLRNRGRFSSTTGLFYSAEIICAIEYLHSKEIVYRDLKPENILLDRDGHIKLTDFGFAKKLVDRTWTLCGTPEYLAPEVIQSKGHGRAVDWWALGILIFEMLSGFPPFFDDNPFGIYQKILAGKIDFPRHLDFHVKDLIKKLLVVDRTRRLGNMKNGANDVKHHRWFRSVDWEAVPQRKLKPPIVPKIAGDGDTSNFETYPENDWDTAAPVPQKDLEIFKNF
The note with it: at 0.1 µM.

In experiment [9] the target is T5, cAMP-dependent protein kinase catalytic subunit PRKX (Homo sapiens). The note with it: at 1 µM.
For experiment [10], the target named is Rho-associated protein kinase 1 (Homo sapiens) (UniProt Q13464). Conditions: at 0.1 µM.
Rho-associated protein kinase 1 (Homo sapiens), sequence (Q13464 2-1354 limits assumed): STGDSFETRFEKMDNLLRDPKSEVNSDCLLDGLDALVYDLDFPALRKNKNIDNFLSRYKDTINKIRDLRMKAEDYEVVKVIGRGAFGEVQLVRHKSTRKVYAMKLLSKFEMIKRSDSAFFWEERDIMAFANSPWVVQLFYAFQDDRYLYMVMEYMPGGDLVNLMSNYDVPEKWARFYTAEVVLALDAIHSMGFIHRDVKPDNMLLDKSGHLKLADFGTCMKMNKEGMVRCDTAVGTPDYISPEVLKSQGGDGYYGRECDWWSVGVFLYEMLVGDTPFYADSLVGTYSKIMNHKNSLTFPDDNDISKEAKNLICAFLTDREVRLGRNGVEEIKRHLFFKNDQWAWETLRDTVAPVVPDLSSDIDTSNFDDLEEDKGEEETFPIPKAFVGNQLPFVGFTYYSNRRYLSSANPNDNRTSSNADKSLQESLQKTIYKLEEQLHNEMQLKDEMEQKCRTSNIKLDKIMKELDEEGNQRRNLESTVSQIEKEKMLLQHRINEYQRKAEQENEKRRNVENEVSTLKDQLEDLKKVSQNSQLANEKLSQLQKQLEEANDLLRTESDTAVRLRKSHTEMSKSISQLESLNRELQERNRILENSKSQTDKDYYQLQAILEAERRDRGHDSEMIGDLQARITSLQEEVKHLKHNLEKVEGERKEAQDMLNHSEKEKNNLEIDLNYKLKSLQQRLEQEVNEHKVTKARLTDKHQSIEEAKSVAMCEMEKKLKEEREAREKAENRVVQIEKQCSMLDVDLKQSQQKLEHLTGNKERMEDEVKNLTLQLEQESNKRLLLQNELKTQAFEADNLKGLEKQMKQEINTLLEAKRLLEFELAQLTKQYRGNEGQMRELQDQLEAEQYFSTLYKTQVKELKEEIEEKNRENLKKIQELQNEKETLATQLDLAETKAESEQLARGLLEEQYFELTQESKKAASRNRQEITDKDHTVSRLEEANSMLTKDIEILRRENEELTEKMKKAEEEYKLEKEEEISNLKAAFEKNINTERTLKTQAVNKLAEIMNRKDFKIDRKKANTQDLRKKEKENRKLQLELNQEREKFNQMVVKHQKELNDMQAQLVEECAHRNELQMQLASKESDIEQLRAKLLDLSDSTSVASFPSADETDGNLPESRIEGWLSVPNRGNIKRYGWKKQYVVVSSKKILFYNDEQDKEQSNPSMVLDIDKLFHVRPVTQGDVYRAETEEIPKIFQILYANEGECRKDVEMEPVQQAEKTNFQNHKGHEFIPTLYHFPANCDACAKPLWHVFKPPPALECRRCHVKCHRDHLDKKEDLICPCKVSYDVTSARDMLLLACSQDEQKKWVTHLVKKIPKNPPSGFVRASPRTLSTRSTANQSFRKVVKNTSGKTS
For experiment [11] the target is unchanged. Conditions: at 1 µM.
The target of experiment [12] is Rho-associated protein kinase 2 (Homo sapiens) (UniProt O75116). The note with it: at 0.1 µM.
Rho-associated protein kinase 2 (Homo sapiens), sequence (O75116 whole entry, looked up): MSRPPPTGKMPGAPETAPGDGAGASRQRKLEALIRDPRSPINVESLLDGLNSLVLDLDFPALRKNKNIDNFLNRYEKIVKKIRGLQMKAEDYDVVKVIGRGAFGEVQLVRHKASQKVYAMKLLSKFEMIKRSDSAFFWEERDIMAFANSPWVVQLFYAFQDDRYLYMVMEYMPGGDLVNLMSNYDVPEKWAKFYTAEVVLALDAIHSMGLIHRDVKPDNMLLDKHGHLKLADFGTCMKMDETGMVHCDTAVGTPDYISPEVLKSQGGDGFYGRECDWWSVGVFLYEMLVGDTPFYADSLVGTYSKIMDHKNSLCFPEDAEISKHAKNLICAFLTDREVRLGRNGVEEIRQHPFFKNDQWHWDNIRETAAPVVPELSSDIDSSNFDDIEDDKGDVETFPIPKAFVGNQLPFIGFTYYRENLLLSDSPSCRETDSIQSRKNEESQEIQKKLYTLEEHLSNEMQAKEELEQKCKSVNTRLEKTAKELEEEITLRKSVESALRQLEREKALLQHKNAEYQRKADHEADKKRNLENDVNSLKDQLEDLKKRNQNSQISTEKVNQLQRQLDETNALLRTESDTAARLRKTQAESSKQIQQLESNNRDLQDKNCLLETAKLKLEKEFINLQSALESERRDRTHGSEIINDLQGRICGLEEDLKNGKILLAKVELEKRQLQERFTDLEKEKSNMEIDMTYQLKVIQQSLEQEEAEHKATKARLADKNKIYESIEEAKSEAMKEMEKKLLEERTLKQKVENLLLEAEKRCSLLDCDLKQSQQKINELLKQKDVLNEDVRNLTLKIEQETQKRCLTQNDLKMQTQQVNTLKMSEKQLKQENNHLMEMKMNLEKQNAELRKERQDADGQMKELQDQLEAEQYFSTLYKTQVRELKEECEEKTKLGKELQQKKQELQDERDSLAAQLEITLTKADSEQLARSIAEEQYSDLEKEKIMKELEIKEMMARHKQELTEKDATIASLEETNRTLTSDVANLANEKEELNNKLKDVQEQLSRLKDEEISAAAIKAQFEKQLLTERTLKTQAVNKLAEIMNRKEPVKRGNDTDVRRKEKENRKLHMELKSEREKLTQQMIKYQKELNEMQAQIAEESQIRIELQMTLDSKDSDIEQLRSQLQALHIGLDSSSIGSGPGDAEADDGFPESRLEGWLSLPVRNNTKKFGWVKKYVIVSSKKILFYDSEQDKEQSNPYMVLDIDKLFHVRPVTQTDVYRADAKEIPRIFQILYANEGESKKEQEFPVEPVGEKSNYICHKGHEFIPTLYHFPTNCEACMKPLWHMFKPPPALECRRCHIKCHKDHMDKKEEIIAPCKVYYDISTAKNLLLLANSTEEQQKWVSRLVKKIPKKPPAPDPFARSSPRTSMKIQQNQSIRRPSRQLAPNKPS
For experiment [13] the target is unchanged. The note with it: at 1 µM.
The target in experiment [14] is Ribosomal protein S6 kinase alpha-1 (Homo sapiens) (UniProt Q15418). Conditions: at 0.1 µM.
Ribosomal protein S6 kinase alpha-1 (Homo sapiens), sequence (Q15418 whole entry): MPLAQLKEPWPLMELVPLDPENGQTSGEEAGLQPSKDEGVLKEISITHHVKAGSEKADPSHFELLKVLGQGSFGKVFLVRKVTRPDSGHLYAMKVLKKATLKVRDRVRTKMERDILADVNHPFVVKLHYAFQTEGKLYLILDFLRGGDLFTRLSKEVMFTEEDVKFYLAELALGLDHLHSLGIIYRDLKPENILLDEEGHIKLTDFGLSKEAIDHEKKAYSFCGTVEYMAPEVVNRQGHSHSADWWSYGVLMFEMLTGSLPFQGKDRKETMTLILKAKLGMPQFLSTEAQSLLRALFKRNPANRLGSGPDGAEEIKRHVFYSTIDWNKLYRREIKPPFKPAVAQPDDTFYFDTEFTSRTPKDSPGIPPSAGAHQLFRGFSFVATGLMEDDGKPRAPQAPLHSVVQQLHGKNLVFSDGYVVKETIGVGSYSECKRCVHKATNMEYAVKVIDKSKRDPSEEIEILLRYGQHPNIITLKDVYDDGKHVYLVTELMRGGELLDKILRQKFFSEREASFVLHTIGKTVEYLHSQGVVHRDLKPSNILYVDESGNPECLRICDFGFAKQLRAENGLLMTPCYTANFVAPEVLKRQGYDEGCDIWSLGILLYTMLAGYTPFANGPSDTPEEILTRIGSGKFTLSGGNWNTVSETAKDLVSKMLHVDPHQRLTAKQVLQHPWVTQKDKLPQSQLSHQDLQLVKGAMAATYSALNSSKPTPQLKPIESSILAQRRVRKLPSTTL
For experiment [15] the target is unchanged. The note with it: at 1 µM.
Experiment [16] deals with Ribosomal protein S6 kinase alpha-3 (Homo sapiens) (UniProt P51812). Conditions: at 0.1 µM.
Ribosomal protein S6 kinase alpha-3 (Homo sapiens), sequence (P51812 whole entry): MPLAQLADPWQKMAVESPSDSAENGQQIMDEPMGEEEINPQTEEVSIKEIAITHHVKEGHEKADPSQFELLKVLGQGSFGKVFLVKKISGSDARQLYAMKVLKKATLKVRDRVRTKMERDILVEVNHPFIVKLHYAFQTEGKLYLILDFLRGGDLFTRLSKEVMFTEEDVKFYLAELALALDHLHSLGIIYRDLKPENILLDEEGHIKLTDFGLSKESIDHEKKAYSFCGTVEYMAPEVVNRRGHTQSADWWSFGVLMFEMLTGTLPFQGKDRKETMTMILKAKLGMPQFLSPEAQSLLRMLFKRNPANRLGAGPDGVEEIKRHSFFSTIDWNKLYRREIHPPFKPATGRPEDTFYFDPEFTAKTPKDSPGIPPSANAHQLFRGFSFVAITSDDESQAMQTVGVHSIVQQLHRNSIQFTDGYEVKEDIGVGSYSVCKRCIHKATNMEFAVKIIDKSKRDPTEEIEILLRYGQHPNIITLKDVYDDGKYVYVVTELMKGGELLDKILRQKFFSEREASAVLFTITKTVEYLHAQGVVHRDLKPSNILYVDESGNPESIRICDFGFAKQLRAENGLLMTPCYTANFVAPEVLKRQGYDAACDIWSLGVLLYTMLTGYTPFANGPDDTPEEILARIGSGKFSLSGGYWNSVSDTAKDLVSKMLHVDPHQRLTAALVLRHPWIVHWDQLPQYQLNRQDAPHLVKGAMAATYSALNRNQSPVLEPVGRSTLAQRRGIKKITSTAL
The target is the same in experiment [17]. The note with it: at 1 µM.
Experiment [18] addresses Ribosomal protein S6 kinase alpha-2 (Homo sapiens) (UniProt Q15349). The note with it: at 0.1 µM.
For experiment [19] the target is unchanged. The note with it: at 1 µM.
In experiment [20] the target is Ribosomal protein S6 kinase alpha-6 (Homo sapiens) (UniProt Q9UK32). The note with it: at 0.1 µM.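 Note: reported value is the mean inhibition of RSK4, from the GSK PKIS kinase inhibitor screen.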

Ribosomal protein S6 kinase alpha-2 (Homo sapiens), sequence (Q15349 whole entry): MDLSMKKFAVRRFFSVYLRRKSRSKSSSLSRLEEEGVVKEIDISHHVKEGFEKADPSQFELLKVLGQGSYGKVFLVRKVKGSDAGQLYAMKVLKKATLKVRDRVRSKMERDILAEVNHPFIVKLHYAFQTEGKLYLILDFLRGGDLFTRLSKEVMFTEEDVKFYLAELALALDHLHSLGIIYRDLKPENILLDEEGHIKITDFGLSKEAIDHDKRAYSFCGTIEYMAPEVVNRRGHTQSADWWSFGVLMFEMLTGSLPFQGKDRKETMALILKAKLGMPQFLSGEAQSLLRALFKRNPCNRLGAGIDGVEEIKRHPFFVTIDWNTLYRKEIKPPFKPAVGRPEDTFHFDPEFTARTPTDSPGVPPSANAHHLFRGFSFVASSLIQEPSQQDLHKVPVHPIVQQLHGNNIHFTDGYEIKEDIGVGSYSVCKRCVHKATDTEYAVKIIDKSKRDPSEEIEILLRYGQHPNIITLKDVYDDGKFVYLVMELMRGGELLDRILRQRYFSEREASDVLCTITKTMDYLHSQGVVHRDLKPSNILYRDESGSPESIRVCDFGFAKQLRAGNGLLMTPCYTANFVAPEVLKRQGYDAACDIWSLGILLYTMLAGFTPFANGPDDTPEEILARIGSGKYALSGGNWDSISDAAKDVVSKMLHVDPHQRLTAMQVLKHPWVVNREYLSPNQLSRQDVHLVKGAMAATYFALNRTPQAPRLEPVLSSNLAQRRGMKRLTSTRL

What is called inhibition is the change of the read-out against control, counted positive when it falls. On to `NC(=O)c1ccc2c(-c3ccnc(NCCCO)n3)c(-c3ccc(F)cc3)nn2c1`, for which the inhibition in experiment [1] was 32.7%; in [2], 7.38%; in experiment [3] it was 28.4%; in experiment [4] it was 3.77%; in experiment [5] it was 5.16%; in [6], 1.84%. The inhibition was 3.89% in experiment [7]; 1.77% in [8]; 1.05% in experiment [9]; 1.85% in experiment [10]; 1.92% in experiment [11]; 3.55% in [12]. The inhibition amounted to 5.31% in [13]; 3.69% in [14]; 1.7% in experiment [15]; 0.96% in experiment [16]; 1.23% in experiment [17]; 2.66% in experiment [18]. In addition, the figures for the inhibition in experiment [19] and in experiment [20] were 3.1% and 2.24%, respectively.
On to `CN1CCC(n2cnc(-c3ccc(F)cc3)c2-c2ccnc(NCCO)n2)CC1`, for which the inhibition in experiment [1] is 14.8%; in experiment [2] it was 6.16%; in [3], 11%; in [4], 1.3%; in experiment [5] it was 4.89%; in [6] it was 2.55%. Moreover, the inhibition in experiment [7] stood at 5.54%; in [8], 3.06%; in experiment [9], 5.03%; in [10], 0.7%; in experiment [11] it was 4.39%; in experiment [12], 3.23%. For the same molecule, the inhibition in experiment [13] was found to be 8.52%; in experiment [14], 1.81%; in [15] it was 6.04%; in experiment [16], 0.9%; in experiment [17], 3.09%; in experiment [18] it was 3.09%. The results for the inhibition in [19] and in experiment [20] were 4.29% and 1.56%, respectively.
Take `COc1cc(Nc2ncc(-c3ccccc3)o2)cc(OC)c1`: the inhibition is 1.86% in [1]; 5.05% in experiment [2]; 4.51% in [3]; 1.76% in experiment [4]; 1.96% in [5]; 1.74% in [6]. Moreover, the inhibition worked out at 2.19% in experiment [7]; 0.91% in [8]; 4.53% in [9]; 2.5% in experiment [10]; 2.6% in experiment [11]; 3.77% in [12]. In addition, the inhibition is -3.98% in [13]; 1.54% in [14]; 1.99% in experiment [15]; 1.01% in experiment [16]; 2.61% in experiment [17]; 1.71% in experiment [18]. Besides, the inhibition in experiment [19] turned out to be 3.57%; in [20] it was 0.85%.
Consider `N#Cc1ccc2c(-c3ccnc(NC4CC4)n3)c(-c3ccc(F)cc3)nn2c1`, for which the inhibition is 44.2% in experiment [1]; 6.5% in experiment [2]; 41.7% in experiment [3]; 1.2% in experiment [4]; -0.35% in experiment [5]; 0.69% in [6]. Besides, the inhibition in experiment [7] was -1.36%; in experiment [8] it was 1.65%; in experiment [9] it was 0.23%; in [10], 0.62%; in [11], 0.26%; in [12] it was 0.99%. Moreover, the inhibition in [13] came out at 0.79%; in experiment [14], 0.57%; in [15], 0.36%; in experiment [16], 0.08%; in experiment [17] it was 0.42%; in experiment [18], 1.03%. Besides, the values for the inhibition in experiment [19] and in experiment [20] were 1.48% and 1.23%, respectively.
As for `CCCNc1cccc(-n2ncc3c(N/N=C/c4ccncc4)ncnc32)c1`, the inhibition stood at 1.21% in experiment [1]; 0.66% in experiment [2]; 0.02% in [3]; 0.73% in [4]; 2.57% in experiment [5]; 2.7% in [6]. In addition, the inhibition in experiment [7] is 4.72%; in experiment [8], 2.18%; in [9], 4.42%; in experiment [10], 2.35%; in experiment [11] it was 13.7%; in experiment [12] it was 4.97%. Besides, the inhibition is 28.1% in experiment [13]; 1.36% in [14]; 4.72% in experiment [15]; 1.62% in experiment [16]; 4.75% in experiment [17]; -0.01% in experiment [18]. Moreover, the inhibition in experiment [19] was found to be 2.43%; in experiment [20], 0.53%.

The values are drawn from ChEMBL document CHEMBL1961873, “Compounds: GSK PKIS; Assays: Nanosyn kinase panel” (2012).
